The target of test [1] is Cytochrome P450 3A7 (Homo sapiens) (UniProt P24462). The experiment in a line: Cytochrome P450 family 3 subfamily A member 7 (CYP3A7) small molecule antagonists: luciferase biochemical qHTS assay (AID 1963596). Also: % is scaled to controls: 0 for no effect and ±100 for the full control effect; nearly all actives have a fitted effect of over 40% in size. Put shortly:
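Compounds were screened in qHTS format for interference with CYP3A7 turnover of a proluciferin substrate. Reactions ran 1 h at room temperature after NADPH regeneration solution was added, then luciferin product was detected by luminescence.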

Test [2] is described as follows: Viability qHTS for spleen associated tyrosine kinase inhibitor (SYKi) naive MV4-11 cells (AID 1963823). Also: nearly all actives have a fitted effect of over 40% in size. Also: potency is read from the fitted curve at half-maximal effect. In short, it runs like this:
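Seeding of 500 SYKi-naive MV4-11 cells per well onto pre-dispensed compounds preceded a 72 hr incubation at 37 C. Luminescent CellTiter-Glo signal, read after 10 min at room temperature, reflected viable cells.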
(qHTS replaces the single test concentration by a dilution series.)

A short description of test [3]: Viability qHTS for spleen associated tyrosine kinase inhibitor (SYKi) drug resistant MV4-11 cells (AID 1963824). Also: nearly all actives have a fitted effect of over 35% in size. Also: potency is read from the fitted curve at half-maximal effect. Put shortly:
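SYK-inhibitor-resistant MV4-11 AML cells were seeded at 500 per well onto compound and cultured 72 hours (37 °C, 5% CO2). CellTiter-Glo was then added, and after 10 min at room temperature, luminescence gave viability.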

Test [4] is described as follows: Cellular viability qHTS for adrenocortical cancer (ACC) cell line SW-13 (AID 1963989). Also: nearly all actives have a fitted effect of over 65% in size. Also: potency is read from the fitted curve at half-maximal effect.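 As to activity (max response): cells grown in serum-free medium with ITS supplement; % is scaled to controls: 0 for no effect and ±100 for the full control effect.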 The note with it: SW-13 ACC cells viability, CellTiter-Glo, 48 h; activity (max response): hits give low values. In short, it runs like this:
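Viability was read as CellTiter-Glo luminescence after 48 h compound treatment (up to 46 uM final) of SW-13 cells grown serum-free; titration curves were fit with a four-parameter logistic model to give IC50 and efficacy.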

Test [5] can be described thus: Cellular viability qHTS for adrenocortical cancer (ACC) cell line NCI-H295R (AID 1963990). Also: nearly all actives have a fitted effect of over 60% in size. Also: potency is read from the fitted curve at half-maximal effect.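 As to activity change, negative = viability loss: 0% = DMSO only wells and -100% = full killing with cytotoxic reference compound.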 Put shortly: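 CellTiter-Glo ATP luminescence, read 48 h after compound addition, measured viability of NCI-H295R adrenocortical cells grown serum-free with ITS. Final concentrations spanned up to 46 uM. Data normalized to DMSO and doxorubicin, fitted for IC50 and maximal response.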

“And” between values parts separate entries of the source, which are not always exact repeats. Equal values may be shown once. Results filed as inconclusive are left out. A number with no mark means an inactive call. The source made the active and inactive calls. Calls follow the shape of the dose curve; as a rule, active = well fitted curve in the direction sought with a large enough effect; inconclusive = small, poorly fitted or top-dose-only effect, or another doubt; inactive = no such curve, though single readings can be large; an effect the other way counts as inactive or inconclusive.

Cytochrome P450 3A7 (Homo sapiens), sequence (P24462 whole entry, looked up): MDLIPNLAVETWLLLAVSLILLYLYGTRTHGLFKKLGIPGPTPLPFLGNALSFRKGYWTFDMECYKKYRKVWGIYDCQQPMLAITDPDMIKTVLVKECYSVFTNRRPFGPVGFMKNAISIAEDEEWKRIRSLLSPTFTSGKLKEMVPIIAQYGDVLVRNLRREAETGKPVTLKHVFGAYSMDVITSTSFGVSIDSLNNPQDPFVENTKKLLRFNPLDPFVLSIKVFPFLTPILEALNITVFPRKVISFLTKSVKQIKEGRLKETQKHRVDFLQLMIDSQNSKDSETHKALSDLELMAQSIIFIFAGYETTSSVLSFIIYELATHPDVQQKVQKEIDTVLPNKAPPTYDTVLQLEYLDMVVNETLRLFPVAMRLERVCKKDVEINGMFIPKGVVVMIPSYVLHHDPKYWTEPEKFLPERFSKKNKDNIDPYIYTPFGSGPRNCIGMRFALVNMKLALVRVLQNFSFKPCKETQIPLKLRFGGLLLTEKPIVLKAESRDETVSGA

Take `Cn1c(=O)c2[nH]c(Br)nc2n(C)c1=O`: the Potency entry in test [1], in test [2], in test [3] and in test [5] was “inactive” throughout. The activity (max response) in test [4] is -1.12%.
For the compound `O=C1NS(=O)(=O)c2ccccc21`, the Potency result in test [1], in test [2], in test [3] and in test [5] was “inactive” throughout. The activity (max response) in test [4] was 0.607%.
Turning to `COCCOCC(OC)OC`, the Potency entry in test [1], in test [2], in test [3] and in test [5] was “inactive” each time. The activity (max response) in test [4] was 10.1%.
Turning to `O=C(NCC(O)CO)c1c(I)c(C(=O)NCC(O)CO)c(I)c(N(CCO)C(=O)CO)c1I` (stereo not given), the Potency result in test [1], in test [2], in test [3] and in test [5] was “inactive” each time. In addition, the activity (max response) in test [4] is -7.35%.
Regarding `O=C(CN1CCNCC1)NC1CCCCC1`, the Potency result in test [1], in test [2], in test [3] and in test [5] was “inactive” throughout. For the same compound, the activity (max response) in test [4] is -8.69%.
Regarding `CCOC(=O)[C@H](CCc1ccccc1)N[C@@H](C)C(=O)N1CCC[C@H]1C(=O)O`, the Potency result in test [1], in test [2], in test [3] and in test [5] was “inactive” in each case. Moreover, the activity (max response) in test [4] was 11.5% and -12%.
`Cc1ccc(-c2ccc3ncc4c(c3n2)n(C2CCN(C(=O)[C@H](C)O)CC2)c(=O)n4C)cn1`: in test [1], the Potency entry is “inactive”. Also, the Potency in test [2] was 65.1 nM (active); in test [3], 58 nM (active); in test [4] it was 794 nM (active); in test [5], 141 nM (active).
Regarding `CC(=O)N[C@@H](CCC(=O)O)C(=O)O`, the Potency result in test [1], in test [2], in test [3] and in test [5] was “inactive” each time. Moreover, in test [4], the activity (max response) is 10.8%.
As to `C[C@]12CCC(=O)C=C1CC[C@@H]1[C@@H]2[C@@H](O)C[C@@]2(C)[C@H]1CC[C@]2(O)C(=O)CO`, the Potency entry in test [1], in test [2], in test [3] and in test [5] was “inactive” each time. Further, the activity (max response) in test [4] was 8.55% and 7.07%.
With `Oc1ccc(Cl)c2cccnc12`, the Potency result in test [1], in test [2], in test [3] and in test [5] was “inactive” in each case. The activity (max response) in test [4] is 4.85%.
Consider `O=C(O)Cc1cccc(-c2cc(CCCCCCc3ccc(O[C@H]4O[C@H](CO)[C@@H](O)[C@H](O)[C@@H]4O)c(-c4cccc(CC(=O)O)c4)c3)ccc2O[C@H]2O[C@H](CO)[C@@H](O)[C@H](O)[C@@H]2O)c1`, for which the activity change, negative = inhibition in test [1] was -19.9% [at 0.91 µM]. Further, the viability (% of control) in test [2] is 99.5% [at 0.588 µM]. For the same compound, the viability, % of control in test [3] was 113% [at 0.588 µM]. Besides, in test [4], the activity (max response) was 8.49%. In addition, the activity change, negative = viability loss in test [5] is -4.2% [at 0.587 µM].
Take `O=C(Nc1ccc(Cl)cc1)Nc1ccc(Cl)c(Cl)c1`: in test [1], the Potency result is “inactive”. For the same compound, the Potency in test [2] is 9440 nM (active); in test [3], 9440 nM (active); in test [4], 2590 nM (active); in test [5] it was 4110 nM (active).
For the compound `CNC(=O)c1c(I)c(NC(C)=O)c(I)c(C(=O)O)c1I`, the Potency result in test [1], in test [2], in test [3] and in test [5] was “inactive” throughout. Also, the activity (max response) in test [4] was 10%.
With `CCCCCCCCCCCCCCCCCCO`, the Potency result in test [1], in test [2], in test [3] and in test [5] was “inactive” each time. In addition, the activity (max response) in test [4] is -0.0263%.
As for `O=C(/C=C/c1ccccc1)OCc1ccccc1`, the Potency result in test [1], in test [2], in test [3] and in test [5] was “inactive” each time. For the same compound, the activity (max response) in test [4] is 5.62%.
Consider `C[C@](N)(Cc1ccc(O)cc1)C(=O)O`, for which the activity change, negative = inhibition in test [1] was 1.38% [at 4.83 µM]. In addition, the viability (% of control) in test [2] is 79.1% [at 4.97 µM]. Also, the viability, % of control in test [3] was 90.5% [at 4.97 µM]. Moreover, the activity (max response) in test [4] was -6.01%. Besides, the activity change, negative = viability loss in test [5] was -1.14% [at 3.81 µM].

Source of the values: PubChem BioAssay (NCATS).
